The panel holds about 83,000 compounds, 20% with a hit somewhere; the sample as a whole holds those more often.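 The test compound was applied at a single concentration to cells in 96-well plates for 48 hours, and percent growth was recorded.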 Calls of active or inactive are those of the source. The calls were made as follows: active = growth percent below 10; inactive = the rest.
Columns and labels:
Assay in all cases: NCI-60 one-dose screen, 48 h (100 = growth as untreated, 0 = no growth, -100 = all killed)
Settings in all cases: 10 µM unless noted
[1] = tested on: SR leukemia
[2] = tested on: RPMI-8226 leukemia
[3] = tested on: OVCAR-8 ovarian
[4] = tested on: OVCAR-5 ovarian
[5] = tested on: OVCAR-4 ovarian
[6] = tested on: SK-OV-3 ovarian
[7] = tested on: IGROV1 ovarian
[8] = tested on: OVCAR-3 ovarian
[9] = tested on: HS 578T breast
[10] = tested on: NCI/ADR-RES ovarian

Measured: growth

CCCCCCCCCCCC[n+]1ccc(CCCCCCCCC)cc1
active: [1] -32% | [2] -54.6% | [3] -80.4% | [4] -16.8% | [5] -79.1% | [6] -18.9% | [7] -79.5% | [8] -85.3% | [9] -7.56%
inactive: [10] 35.8%

Oc1ccc(Br)cc1Sc1cc(Br)ccc1O
inactive: [1] 41.4% | [3] 51.4% | [4] 105% | [5] 37.3% | [6] 98.3% | [7] 81.5% | [8] 28.9% | [10] 31.4%
active: [2] 4.14%

C(=N\Nc1ccc2ccccc2n1)/c1ccccn1
inactive: [2] 25.1% | [3] 18.5% | [4] 47.4% | [5] 22.2% | [6] 26.1% | [8] 44.7% | [9] 38.4% | [10] 18.6%
active: [1] 6.86% | [7] 2.7%

CN=C(N)N/N=C(\c1ccccc1)c1ccc(Br)cc1
active: [1] -15.2% | [3] 1.03% | [6] -1.99% | [7] -7.13% | [8] 2.68% | [10] 9%
inactive: [2] 27.5% | [4] 32.4% | [5] 42.1% | [9] 18.4%
